Out of some 320,000 compounds screened, about 620 (0.19%) were called active. Roughly 6% stayed inconclusive and do not appear here. Many of the other results were omitted from the sample, so actives are more common in it than they were. Unmarked numbers belong to inactive results. Cut-off read from the data, not from the text of the source: active = activation above about 80%; inconclusive = between about 30% and that limit; inactive = weaker than that.

Chain of Transient receptor potential cation channel subfamily V member 1 (Homo sapiens) (Q8NER1 whole entry, looked up): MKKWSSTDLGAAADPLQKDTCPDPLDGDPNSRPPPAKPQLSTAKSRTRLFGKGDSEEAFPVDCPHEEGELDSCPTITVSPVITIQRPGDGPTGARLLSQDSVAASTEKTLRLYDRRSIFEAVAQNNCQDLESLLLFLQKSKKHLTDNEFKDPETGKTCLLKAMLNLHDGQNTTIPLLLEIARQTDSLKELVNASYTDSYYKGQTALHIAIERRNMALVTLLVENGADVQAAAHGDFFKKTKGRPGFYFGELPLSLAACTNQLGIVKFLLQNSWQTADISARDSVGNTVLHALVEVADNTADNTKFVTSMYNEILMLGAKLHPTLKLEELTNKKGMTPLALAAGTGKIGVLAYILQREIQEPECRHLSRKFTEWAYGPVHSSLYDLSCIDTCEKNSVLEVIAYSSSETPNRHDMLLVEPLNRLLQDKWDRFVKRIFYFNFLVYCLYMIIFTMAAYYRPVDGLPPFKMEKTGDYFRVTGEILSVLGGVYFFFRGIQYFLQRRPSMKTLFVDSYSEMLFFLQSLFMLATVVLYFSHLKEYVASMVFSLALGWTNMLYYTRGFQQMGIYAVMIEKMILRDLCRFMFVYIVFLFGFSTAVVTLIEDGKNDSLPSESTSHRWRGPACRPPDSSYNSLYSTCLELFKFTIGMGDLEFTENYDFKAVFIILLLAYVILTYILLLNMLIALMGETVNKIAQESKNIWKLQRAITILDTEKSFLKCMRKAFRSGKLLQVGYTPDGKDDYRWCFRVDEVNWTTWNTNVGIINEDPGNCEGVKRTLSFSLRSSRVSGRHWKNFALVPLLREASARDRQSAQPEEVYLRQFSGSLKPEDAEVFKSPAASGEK

The assay concerns the target Transient receptor potential cation channel subfamily V member 1 (Homo sapiens) (UniProt Q8NER1). The experiment in a line: HTS Assay for Compounds that Act as Agonists of the Vanilloid Receptor 1. Note: 0% is about no effect. As to conditions: TRPV1-expressing cells, Fluo-8 calcium influx, agonist mode; at 8.33 µM; hits give high values. The text has this: The transient receptor potential ion channel, family V, number 1, (TRPV1) is one of the most important molecular transducers of painful stimuli and a potential target for analgesic drug development. Although recent clinical trials with orthosteric antagonists have not produced a successful drug because of a hyperthermia side effect and their tendency to block thermal noxious pain, this ion channel is undeniably well placed in the pain pathway, and the idea of blocking pain signals before they enter the CNS is an excellent concept and of proven efficacy when TRPV1 agonists are used. We propose a new approach involving allosteric modulation to impose an activity-dependent constraint within the context of inflammation and tissue damage that would alter the responsiveness of the channel in a way that an orthosteric vanilloid antagonist cannot achieve. We believe that the allosteric modulator approach has not been explored for this target. The main goal of this proposal is to identify additional, new, potent allosteric modulators of TRPV1 that can be used to investigate TRPV1 function. Our recent report provides evidence of proof of concept, but the compounds are just at the edge of utility in terms of potency. […] The question of whether they can be used as analgesic agents is complex, but if suitable compounds are identified then testing for analgesic properties will be conducted. NIH Chemical Genomics Center [NCGC] NIH Molecular Libraries Probe Centers Network [MLPCN] MLPCN Grant: MH089480-1A1 Assay Submitter (PI): Michael Iadarola, National Institute of Dental and Cranofacial Research
Upon TRPV1 activation in TRPV1 cells, the channel opens and extracellular cations flow through the channel into the cytosol. A calcium binding dye (Fluo-8) becomes fluorescent when bound to calcium. This dye is pre-loaded into cells and is used as a marker for calcium influx. The amount of accumulated calcium is precisely quantified using the FDSS kinetic reader and the calcium dye. For the HTS assay, freshly prepared cells are plated at a density of 2000/well in 3 ul medium in 1536-well plates and cultured overnight at 35.5C. Cells will be loaded with 1 ul of the homogeneous calcium dye (ABD Bioquest) at room temperature for 40 to 90 minutes. Plates will be loaded into the FDSS kinetic reader and a 1 sec / cycle for 10 second baseline signal will be measured. Compound library will then be added with a pintool at 23 nl and measured kinetically for 3 minutes. This portion of the read is considered the agonist portion of the screen. Following the 3 minutes of incubation, an on board pipettor will deliver 1 ul of capsaicin for a final concentration equal to the EC20. Signal will be measured kinetically for an additional 2 minutes. This portion of the read is considered the allosteric enhancer portion of the screen. The FDSS reader has a standard filter set capable of measuring calcium bound Fluo-8 (ex=480 and em=520 nm).
`O=C(OCC(=O)N1CCN(C(=O)c2ccco2)CC1)c1ccc(Cl)c(Cl)c1`: the activation was 2.6%.
The value for `COc1ccccc1C(CNC(=O)c1cccc(S(=O)(=O)Nc2ccc(F)cc2)c1)N(C)C` (configuration not stated) was 1.81%; that for `O=C(O)c1ccc(N/N=C/c2cn(-c3ccccc3)nc2-c2cccs2)cc1` was -2.97%.
The value for `O=S(=O)(Nc1ccc2nc(N3CCOCC3)sc2c1)c1ccccc1` was -3.63%; that for `CC(C)n1ncc2c(C(=O)NCc3ccccc3CN(C)C)cc(C3CC3)nc21` was 1.42%.
The value for `CN1CCN(S(=O)(=O)c2ccc(N3CCN(c4ccccc4O)CC3)c([N+](=O)[O-])c2)CC1` was 4.24%; that for `O=C(CCc1ccccc1Cl)Nc1ccc(S(=O)(=O)Nc2nccs2)cc1` was -1.57%; that for `OCC[C@H]1C[C@H](O)[C@@H](O)[C@]2(Cc3ccccc3CO2)O1` was 1.78%.
Regarding `O=C(CNS(=O)(=O)c1ccc2c(c1)OCCCO2)N1CCN(c2ccc(F)cc2)CC1`, the activation is -2.51%.
The value for `CCCC(NCC(=O)Nc1ccccc1C(=O)NC1CC1)c1ccccc1` (configuration not stated) was 21.8%.
The value for `COc1cc(/C=N/NC(=O)c2ccc(N3CCCC3=O)cc2)ccc1O` was 82.8% (active); that for `CCN(c1ccccc1)S(=O)(=O)c1cccc(C(=O)NCc2ccccc2CN2CCOCC2)c1` was 10.7%; that for `O=C1NCC(=O)N(Cc2ccccc2)/C1=C/c1ccccc1` was 6.12%.
On to `CCOC(=O)[C@@H]1[C@H]2COc3cc(OC)ccc3[C@@H]2N2C(=O)N(c3cccc(C)c3)C(=O)[C@@]12C`, for which the activation was 2.6%.
Turning to `COc1cccc(NC(=S)NCCCN2CCOCC2)c1`, the activation is -6.52%.
The value for `CCN(CC)c1ccc(NC(=O)c2ccc(Cl)nc2)cc1` was 82% (active); that for `CCN(CC(=O)Nc1ccccc1C(F)(F)F)C(=O)C1CCN(C(=O)Nc2ccccc2)CC1` was 1.3%.
The result for `COc1ccc(C(=O)OCC(=O)c2cc(C)n(CC3CCCO3)c2C)cc1[N+](=O)[O-]` (configuration not stated) reads -3.97%.
The result for `COc1cc(C(=O)NNC(=O)CN2C(=O)NC3(CCCC3)C2=O)cc(OC)c1OC` reads -0.801%.
With `O=C(/C=C\c1cn(-c2ccccc2)nc1-c1cccs1)N1CCOCC1`, the activation was 96.6% (active).
Turning to `CC1CCc2sc(C(=O)NCC(c3ccco3)N3CCCCC3)cc2C1` (configuration not stated), the activation was 26.2%.
For the molecule `Cc1ccc(NC(=O)c2cc3ccccc3o2)cc1`, the activation was 102% (active).
In the case of `O=C(NC1CCCC1)c1cc(-c2ccccc2)on1`, the activation is 22.2%.
The value for `Cc1ccc2nc(-c3ccccn3)cc(C(=O)Nc3ccc4c(c3)OCO4)c2c1` was 90.2% (active).
The result for `Cc1ccc(S(=O)(=O)N2CC(O)C[C@H]2C(=O)OCC(=O)Nc2ccc(N3CCOCC3)cc2)cc1C` (some centres not stated) reads -0.193%.
The value for `Cc1cccn2c(=O)c3cc(C(=O)NCCN4CCOCC4)c(=N)n(Cc4cccnc4)c3nc12` was 22.9%; that for `CCc1nc(C)ccc1OCC(=O)N(CC)CC` was 2.63%; that for `COc1ccc(C)cc1NC(=O)CN1c2cccc3cccc(c23)S1(=O)=O` was -0.498%.
On to `Cc1cccc(C(=O)Nc2ccc(CC(=O)O)cc2)c1`, for which the activation is 1.02%.
The value for `CC(C)(C)c1ccc(NC(=O)NCc2ccco2)cc1` was 89.3% (active).
In the case of `Cc1cccc(OCCC(=O)OCc2csc(CC(=O)Nc3ccccc3C)n2)c1`, the activation was 14.6%.
The result for `Cc1ccc(S(=O)(=O)NCCC(c2ccccc2)c2ccccc2)cc1C(=O)O` reads -2.84%.
The result for `CC(C)(C)NC(=O)NCc1ccco1` reads 4.24%; that for `O=C(NCCc1ccc(F)cc1)c1ccc(S(=O)(=O)N2CCCCC2)cc1`, 28.8%.
The value for `O=C(Nc1ccc(C(F)(F)F)cc1)c1cccc(-n2cnnn2)c1` was 11.1%; that for `COc1cccc2cc(C(C)N(CCCN3CCOCC3)C(=O)Nc3ccc(Cl)cc3)oc12` (configuration not stated) was 85.6% (active); that for `CC(C)N(Cc1nnc(-c2ccccc2Br)o1)C(=O)c1cc(Cl)nc2ccccc12` was 9.24%.
As for `COc1ccc(S(=O)(=O)N2CCOCC2)cc1NC(=O)Cc1coc2cc(C)ccc12`, the activation was -0.0282%.
The value for `Cc1ccc(O)c(CNc2nc3ccccc3n2C)c1` was 1.21%.
In the case of `COc1ccccc1CNS(=O)(=O)c1cc(C(=O)NCc2ccccn2)c(Cl)cc1Cl`, the activation was -2.79%.
The result for `COc1ccc(S(=O)(=O)Nc2cccc3cccnc23)c(N)c1` reads 7.86%; that for `CN(C(=O)CSc1nnc(-c2ccc(C(C)(C)C)cc2)n1C)C1CCS(=O)(=O)C1` (configuration not stated), 1.75%.
In the case of `COc1cccc(N2CCN(CC(=O)Nc3ccnn3C3CCCC3)CC2)c1`, the activation was 1.23%.
The value for `COc1cc(C(=O)OCC(=O)NC23CC4CC(CC(C4)C2)C3)cc(OC)c1OC` was 21.9%; that for `CCc1ccc(C(=O)N2CCN(S(=O)(=O)c3sc(C(=O)O)c(C)c3C(=O)O)CC2)cc1` was 0.16%.
The value for `Cc1cc2nc3c(=O)n(Cc4ccccc4)c(=O)[nH]c3nc2cc1N` was 90.7% (active).
In the case of `COc1cc2ccccc2cc1C(=O)N1CCOCC1`, the activation was -0.849%.
Turning to `Cc1c(/C=N\NC(=O)c2cc3ccccc3o2)c2ccccc2n1C`, the activation is -1.62%.
The value for `COc1ccc(NC(=O)COC(=O)c2n[nH]c3ccccc23)c(OC)c1` was 2.58%; that for `C=CCOc1ccc(/C=C/C(=O)OCC(=O)NC(C)c2ccc(F)cc2)cc1` (configuration not stated) was 0.454%.
Turning to `CN(C)CCOc1ccc(Cl)cc1C(C)(C)C`, the activation is 10.6%.
The value for `CN(c1ccccc1)S(=O)(=O)c1cccc(NC(=O)Cc2ccc(Cl)cc2)c1` was 6.78%; that for `Cc1ccsc1/C=C1\SC(N2CCOCC2)=NC1=O` was 16.7%; that for `Cc1ccc2nc(-c3ccncc3)cc(C(=O)Nc3ccc4c(c3)OCCO4)c2c1` was -2.26%.
The result for `CC(C)N(C(=O)CN1CCN(S(=O)(=O)c2ccc(Br)s2)CC1)C(C)C` reads 17.4%.
With `O=C(C1CC(=O)N(C2CCCC2)C1)N1CCN(c2cccc(C(F)(F)F)c2)CC1` (configuration not stated), the activation was 9.27%.
The value for `CC(C)c1ccc(S(=O)(=O)N2CCN(C(C)C(=O)NC3CCCC3)CC2)cc1` (configuration not stated) was 10.1%.

The values are drawn from PubChem BioAssay AID540275 (National Center for Advancing Translational Sciences (NCATS), 2011).
